This note sets out measurements from PubChem BioAssay AID743287 (Broad Institute, 2014).

Screen size: about 370,000 compounds; about 2,300 (0.62%) were called active. The sample holds actives, similar compounds and a random draw of the others, so the mix is not that of the screen.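 The calls were made as follows: active = lowest replicate activation of at least 40%, so every replicate reaches that level; inactive = the rest.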

The assay can be described thus: GLuc luminescence reporter in INS-1E cells, primary screen for activators of glucose-dependent secretion of insulin (AID 743287).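 Also: 0% = median of neutral control wells and 100% = median of IBMX positive control wells.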 The following applies: INS-1E GLuc reporter insulin secretion, 2-3 h, at 16.6 µM, hits give high values.
`C[C@@H]1CCCCO[C@@H](CN(C)Cc2ccc(C(=O)Nc3ccccc3N)cc2)[C@H](C)CN([C@H](C)CO)C(=O)c2cc(N(C)C)ccc2O1`: the activation was 4.89% (inactive).

On to `COCCNC(=S)N(CCc1c(C)[nH]c2ccc(C)cc12)Cc1cccnc1`, for which the activation is -2.95% (inactive).

As to `CO[C@@H]1CN(C)C(=O)c2ccc(NC(=O)Nc3ccccc3)cc2OC[C@@H](C)N(C(=O)Nc2c(C)noc2C)C[C@@H]1C`, the activation is -0.32% (inactive).

As for `CCOC(=O)c1cnc2c(c(C)nn2CC)c1Cl`, the activation is 7.57% (inactive).

For `C[C@@H]1CN(C)C(=O)c2cccc(N(C)C)c2O[C@H]1CN(C)S(C)(=O)=O`, the activation was 23.8% (inactive).

For the molecule `O=C(COC(=O)c1cccc(Cl)c1)Nc1ccc2[nH]c(=O)[nH]c2c1`, the activation was 5.13% (inactive).

For `CCn1c(CNC(=O)c2ccco2)nnc1SCC(=O)Nc1cccc(F)c1`, the activation is -2.18% (inactive).

Regarding `CC=Cc1ccc2n(c1=O)C[C@H]1[C@H](CO)[C@@H](C(=O)NC3CCCC3)[C@@H]2N1C(=O)c1cnccn1` (mixture of isomers), the activation was 3.54% (inactive).

With `C[C@@H]1CN([C@H](C)CO)C(=O)c2cc(NC(=O)NC3CCCCC3)ccc2O[C@@H]1CN(C)S(C)(=O)=O`, the activation is -8.57% (inactive).

For `O=C(COc1ccccc1O)NC1CCCC1`, the activation was 11.6% (inactive).

As for `C=CCSc1nc2c(c(=O)[nH]1)C(C(C)C)C(C#N)=C(N)O2` (configuration not stated), the activation was 71.8% (active).

Regarding `CN(C)C(=O)N1CCN(C(=O)[C@@H](Cc2ccccc2)NC(=O)[C@H]2O[C@@H](n3ccc(N)nc3=O)[C@H](O)[C@@H]2O)CC1`, the activation was 13.5% (inactive).

With `CC(Sc1nc2cc(Cl)ccc2s1)C(=O)Nc1ccc2c(c1)OCO2` (configuration not stated), the activation was -18.8% (inactive).

As to `CCC[C@H]1CCCC/C=C\CCCC(=O)OCCN1C(=O)OC(C)(C)C`, the activation was 66.4% (active).

For the molecule `Cc1ccc(CSc2nc3[nH]ncc3c(=O)[nH]2)cc1`, the activation is 23.2% (inactive).

For `CCCCCCCCCCOC(=O)Cn1c(COc2ccc(C)cc2)[n+](C)c2ccccc21`, the activation is 193% (active).

For `CC(=O)Nc1ccc2c(c1)C(=O)N(C)[C@H]1CC[C@H](CC(=O)NCc3ccccc3Cl)O[C@H]1CO2`, the activation is -3.1% (inactive).

Consider `C[C@@H]1CN([C@H](C)CO)C(=O)c2cccc(NC(=O)Nc3ccc4c(c3)OCO4)c2O[C@H]1CN(C)C(=O)Nc1ccc(F)cc1`, for which the activation was -11.4% (inactive).

Take `COc1ccc(NC(=O)CN(C)S(=O)(=O)c2ccccc2)cc1OC`: the activation was 8.5% (inactive).

Consider `CCn1c(SCC(=O)Nc2cccc(F)c2)nnc1-c1cc2cc(Br)ccc2o1`, for which the activation was 85.4% (active).

For `CCOC(=O)c1cc(C(=O)Nc2ccc(S(=O)(=O)Nc3ccc(OC)cc3)cc2)nn1C`, the activation was 17% (inactive).

As for `COc1ccccc1-c1noc(CSc2nc(C)cc(=O)[nH]2)n1`, the activation is 5.85% (inactive).
